Measured values: PubChem BioAssay (EPA / NIEHS)
Results filed as inconclusive are left out. The source made the active and inactive calls. Rule for the calls, unless noted: active = hit-call score of the fitted dose curve at least 0.9, where 1 is the maximum; inconclusive = response in the unintended direction; inactive = score below 0.9.

Tests used:
[1] = read-out: Thyroid Hormone Responsive (THRSP), THRSP (gene 7069); assay: LTEA_HepaRG_THRSP: Life Technologies and Expression Analysis (LTEA) Assay for Thyroid Hormone Responsive (THRSP) using HepaRG (AID 2283536; active = hit-call score of the fitted dose curve at least 0.9, where 1 is the maximum; inactive = score below 0.9); details: mRNA level, 48 h; actives raise or lower the signal
Method in brief: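 THRSP transcript quantified by Fluidigm qRT-PCR against three housekeeping genes after 48 h chemical exposure of HepaRG cells in serum-free induction medium; eight-point half-log series, top 100 uM, 0.5% DMSO vehicle, duplicate wells.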

[2] = read-out: Cellular tumor antigen p53 (Homo sapiens) (UniProt P04637); assay: LTEA_HepaRG_TP53: Life Technologies and Expression Analysis (LTEA) Assay for Tumor Protein P53 (TP53) using HepaRG (AID 2283537; active = hit-call score of the fitted dose curve at least 0.9, where 1 is the maximum; inactive = score below 0.9); details: mRNA level, 48 h; actives raise or lower the signal
Method in brief: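 Read-out is TP53 transcript level by microfluidic qRT-PCR, normalised to three housekeeping genes and fitted bidirectionally against DMSO. Human HepaRG cells received compounds for 48 h, highest concentration 100 uM.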

[3] = read-out: UDP glucuronosyltransferase (UGT1A1), UGT1A1 (gene 54658); assay: LTEA_HepaRG_UGT1A1: Life Technologies and Expression Analysis (LTEA) Assay for UDP glucuronosyltransferase (UGT1A1) using HepaRG (AID 2283538; active = hit-call score of the fitted dose curve at least 0.9, where 1 is the maximum; inactive = score below 0.9); details: mRNA level, 48 h; actives raise or lower the signal
Method in brief: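 Cells are plated, cultured 48 h, switched to serum-free induction medium, then dosed 48 h at eight concentrations (max 100 uM, 0.5% DMSO). RNA is isolated and UGT1A1 expression measured by qRT-PCR; changes versus DMSO are fitted in both directions.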

[4] = read-out: UDP glucuronosyltransferase (UGT1A6), UGT1A6 (gene 54578); assay: LTEA_HepaRG_UGT1A6: Life Technologies and Expression Analysis (LTEA) Assay for UDP glucuronosyltransferase (UGT1A6) using HepaRG (AID 2283539; active = hit-call score of the fitted dose curve at least 0.9, where 1 is the maximum; inactive = score below 0.9); details: mRNA level, 48 h; actives raise or lower the signal
Method in brief: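 qRT-PCR readout of UGT1A6 mRNA (normalized to ACTB/GAPDH/POLR2A) in differentiated HepaRG cells after 48 h chemical exposure; 8 concentrations, top 100 uM, half-log steps, 0.5% DMSO. Bidirectional curve fit relative to DMSO baseline.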

[5] = read-out: X-box binding protein 1 (XBP1), XBP1 (gene 7494); assay: LTEA_HepaRG_XBP1: Life Technologies and Expression Analysis (LTEA) Assay for X-box binding protein 1 (XBP1) using HepaRG (AID 2283540; active = hit-call score of the fitted dose curve at least 0.9, where 1 is the maximum; inactive = score below 0.9); details: mRNA level, 48 h; actives raise or lower the signal
Method in brief: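 HepaRG, 48 h exposure, 8-pt half-log CRC top 100 uM, 0.5% DMSO vehicle, duplicates. Readout: TaqMan qRT-PCR of XBP1 mRNA, housekeeping-normalised (ACTB/GAPDH/POLR2A); bidirectional fit vs DMSO baseline.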

[6] = LTEA_HepaRG_LDH_cytotoxicity: Cytotoxicity Assessment in the Life Technologies and Expression Analysis (LTEA) Assay (AID 2283563);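 for AC50: LDH activity released into spent culture medium as a marker of cell death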
Method in brief: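 HepaRG (human liver line), 48 h exposure, 8-pt half-log series from 100 uM, 0.5% DMSO vehicle, duplicates. Read-out: LDH in spent medium. Positive-direction fit vs DMSO baseline.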

[7] = ATG_XTT_Cytotoxicity: Cytotoxicity Assessment in the Attagene TRANS-FACTORIAL HepG2 Assay (AID 2283584)
Method in brief: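 XTT readout of cell number in transfected HepG2 cells, 24 h post-dosing; DMSO serves as negative control and baseline, with activity taken as loss of viability signal.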

[8] = TOX21_p53_BLA_p2_viability: Viability Assessment in the Tox21 HCT-116 p53 Agonism Beta-lactamase Assay, Phase 2 (AID 2283591);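 note: actives lower the ATP signal meaning cytotoxicity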
Method in brief: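 Cytotoxicity readout: CellTiter-Glo ATP luminescence, 30 min at room temperature, after the beta-lactamase read. Cells were HCT116 exposed 16 h at 37C to compounds pin-transferred at 217-fold dilution from DMSO stocks.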

[9] = biological target: Cellular tumor antigen p53 (Homo sapiens) (UniProt P04637); assay: TOX21_p53_BLA_p2_ratio: Tox21 HCT-116 p53 Agonism Beta-lactamase Assay, Ratio, Phase 2 (AID 2283592)
Chain of Cellular tumor antigen p53 (Homo sapiens) (P04637 whole entry, looked up): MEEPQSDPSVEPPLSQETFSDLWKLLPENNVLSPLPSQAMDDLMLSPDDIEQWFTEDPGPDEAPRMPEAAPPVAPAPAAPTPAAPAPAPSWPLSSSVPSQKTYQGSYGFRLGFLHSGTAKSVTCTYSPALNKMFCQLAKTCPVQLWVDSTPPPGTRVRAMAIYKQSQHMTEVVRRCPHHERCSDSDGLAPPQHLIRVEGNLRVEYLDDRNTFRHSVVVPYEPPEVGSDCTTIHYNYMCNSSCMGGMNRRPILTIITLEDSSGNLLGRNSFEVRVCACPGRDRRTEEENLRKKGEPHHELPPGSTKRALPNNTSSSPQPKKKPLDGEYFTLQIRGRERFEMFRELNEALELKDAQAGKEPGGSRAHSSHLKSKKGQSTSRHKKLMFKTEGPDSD
Method in brief: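 Readout: blue/green (460/530 nm) FRET emission ratio after 2 h CCF4-AM loading at room temperature, excitation 405 nm. HCT116 p53 bla cells, 16 h compound exposure at 37C, 5% CO2; agonist direction fitted against DMSO baseline.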

[10] = TOX21_p53_BLA_p3_viability: Viability Assessment in the Tox21 HCT-116 p53 Agonism Beta-lactamase Assay, Phase 3 (AID 2283593);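 note: cells exposed to compound for 16 h before reading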
Method in brief: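 Cellular ATP was quantified by CellTiter-Glo luminescence, read after 30 min at room temperature. Beforehand, HCT116 cells (4000/well) received compound 5 h post-seeding, 217-fold diluted from DMSO, then incubated 16 h at 37C.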

Measured: AC50

CN(C)CCO
inactive: [1] | [2] | [3] | [4] | [5] | [6] | [7] | [8] | [9] | [10]

CCCCCCCCOC(=O)c1ccccc1C(=O)OCCCCCCCC
inactive: [1] | [2] | [3] | [4] | [5] | [6] | [7] | [8] | [9] | [10]

C[C@]12CCC(=O)C=C1CC[C@@H]1[C@@H]2CC[C@]2(C)C(=O)CC[C@@H]12
active: [1] 1.39 µM | [3] 13.1 µM
inactive: [2] | [4] | [5] | [6] | [7] | [8] | [9] | [10]

NS(=O)(=O)C(F)(F)C(F)(F)C(F)(F)C(F)(F)C(F)(F)C(F)(F)C(F)(F)C(F)(F)F
inactive: [7] | [8] | [9]
active: [1] 7.4 µM | [2] 50 µM | [3] 10.1 µM | [4] 13.3 µM | [5] 3.63 µM | [6] 31.4 µM | [10] 46.1 µM

Nc1ccc(-c2ccc(N)cc2)cc1
inactive: [1] | [2] | [3] | [4] | [5] | [6] | [8] | [9] | [10]

CN(C)c1nc(=O)n(C2CCCCC2)c(=O)n1C
inactive: [1] | [3] | [4] | [5] | [6]

CC#Cc1cc(C)nc(Nc2ccccc2)n1
inactive: [2] | [4] | [5] | [8] | [9] | [10]
active: [1] 6.1 µM | [3] 8.68 µM | [6] 59.9 µM

COc1ccc(O)c(C(C)(C)C)c1
inactive: [1] | [2] | [3] | [4] | [5] | [6] | [7] | [9] | [10]
